Source: PubChem BioAssay
For part of these data: Potency and affinity values are given separately. Activity calls are given as the source filed them.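 How the source made its calls, unless noted: active means primary screen hit whose fluorescence ratio, in both repeats, exceeds the weak agonist control mean by 3 SD; inactive means the rest.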

Legend:
[1] = test system: TRPC4 beta (transient receptor potential cation channel C4), mouse; experiment: TRPC4 cation channel opening, retest – cell-based, Fluo4 calcium, HEK293 TRPC4beta/mu-opioid, duplicates, 10 µM, confirmation (AID 2426;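 active means fluorescence ratio normalized to control raised more than 50% in primary screen plus both repeat runs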); conditions: Fluo4 calcium fluorescence, at 10 µM; stronger effect = higher value
[2] = test system: transient receptor potential cation channel C4 beta (TRPC4), mouse; experiment: TRPC4 cation channel opening, second retest – cell-based, second round, Fluo4, HEK293 TRPC4beta/mu-opioid, 1 µM, confirmation (AID 2461;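 active means primary screen active and over 50% activation in each of two duplicate runs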); conditions: Fluo4 calcium fluorescence, at 1 µM; stronger effect = higher value
[3] = test system: TRPC4 (transient receptor potential cation channel C4 beta), mouse; experiment: potentiation of DAMGO EC20 TRPC4 response – cell-based, second round, Fluo-4, HEK293 TRPC4beta/mu-opioid, 1 µM, confirmation (AID 2554); conditions: DAMGO EC20, Fluo-4 calcium flux, at 1 µM; stronger effect = higher value
[4] = test system: TRPC4 beta (transient receptor potential cation channel C4), mouse; experiment: potentiation of DAMGO EC20 TRPC4 response – cell-based, Fluo-4, HEK293 TRPC4beta/mu-opioid, confirmation (AID 2555;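 active means primary screen hit whose calcium fluorescence ratio, in both repeats, exceeds the weak agonist control mean by 3 SD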); conditions: DAMGO EC20, Fluo-4 calcium flux, at 10 µM; stronger effect = higher value
[5] = target: Short transient receptor potential channel 4 (Mus musculus) (UniProt Q9QUQ5); experiment: blockers of DAMGO-evoked TRPC4 calcium flux – cell-based, Fluo4, HEK293 TRPC4beta/mu-opioid, confirmation (AID 2636;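 active means calcium signal cut by more than 3 SD below the full-agonist control yet still positive, in both repeats and the earlier primary screen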); conditions: at 10 µM; stronger effect = higher value
Short transient receptor potential channel 4 (Mus musculus), sequence (Q9QUQ5 whole entry, looked up): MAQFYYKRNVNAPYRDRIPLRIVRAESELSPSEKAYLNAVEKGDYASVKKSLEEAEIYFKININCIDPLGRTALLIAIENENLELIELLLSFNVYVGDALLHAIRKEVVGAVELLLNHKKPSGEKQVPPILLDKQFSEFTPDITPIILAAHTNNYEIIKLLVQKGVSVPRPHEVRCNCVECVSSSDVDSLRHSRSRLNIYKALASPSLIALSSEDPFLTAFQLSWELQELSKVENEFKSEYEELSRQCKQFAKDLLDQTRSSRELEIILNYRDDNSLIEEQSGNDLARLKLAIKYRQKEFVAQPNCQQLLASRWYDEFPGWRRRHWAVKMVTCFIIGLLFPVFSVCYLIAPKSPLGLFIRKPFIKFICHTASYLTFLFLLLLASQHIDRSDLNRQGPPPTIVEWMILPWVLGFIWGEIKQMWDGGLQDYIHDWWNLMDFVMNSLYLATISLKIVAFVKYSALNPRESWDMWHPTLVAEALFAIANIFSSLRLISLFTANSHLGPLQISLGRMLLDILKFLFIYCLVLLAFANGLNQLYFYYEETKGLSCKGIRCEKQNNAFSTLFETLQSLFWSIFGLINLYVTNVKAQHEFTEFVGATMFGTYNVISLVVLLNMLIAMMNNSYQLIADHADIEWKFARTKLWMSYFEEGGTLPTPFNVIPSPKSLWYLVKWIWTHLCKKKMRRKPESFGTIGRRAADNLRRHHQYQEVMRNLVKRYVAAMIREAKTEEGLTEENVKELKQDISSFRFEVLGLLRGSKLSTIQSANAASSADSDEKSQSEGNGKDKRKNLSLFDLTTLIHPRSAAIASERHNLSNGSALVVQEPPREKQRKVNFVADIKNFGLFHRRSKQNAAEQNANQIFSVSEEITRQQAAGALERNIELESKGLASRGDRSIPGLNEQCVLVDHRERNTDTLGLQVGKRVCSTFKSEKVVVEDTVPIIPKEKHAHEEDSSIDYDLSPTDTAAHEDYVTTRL

[6] = target: Short transient receptor potential channel 4 (Mus musculus) (UniProt Q9QUQ5); experiment: blockers of DAMGO-evoked TRPC4 calcium flux – cell-based, second round, Fluo4, HEK293 TRPC4beta/mu-opioid, 1 µM, confirmation (AID 2637;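 active means calcium signal ratio cut to more than 3 SD under the fully stimulated control mean yet still positive, in both repeats and the primary screen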); conditions: at 1 µM; stronger effect = higher value
[7] = target: Short transient receptor potential channel 4 (Mus musculus) (UniProt Q9QUQ5); experiment: calcium entry via TRPC4 opening agents – cell-based, HEK293 TRPC4/mu-opioid, Fluo-4 calcium, dose response (AID 434937;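 active means primary screen activator hit with a dose response curve and TRPC4 channel activation at any tested dose; inactive means no activation, no dose response, or not a primary hit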); conditions: HEK293 TRPC4 cells, Fluo-4 calcium fluorescence ratio; series mostly up to 20 µM
[8] = target: Short transient receptor potential channel 4 (Mus musculus) (UniProt Q9QUQ5); experiment: potentiation of DAMGO-evoked TRPC4 calcium signal – cell-based, HEK293 TRPC4/mu-opioid, Fluo-4 calcium, EC20 DAMGO, dose response (AID 434941;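 active means earlier screen potentiator hit that boosts the TRPC4 ion channel at some dose, with a dose response; inactive means no potentiation, no dose response, or not a prior hit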;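 further: calcium entry triggered by an EC20 dose of DAMGO at the co-expressed mu-opioid receptor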); conditions: HEK293 TRPC4/mu-opioid cells, Fluo-4 calcium fluorescence; series mostly up to 20 µM
[9] = target: Short transient receptor potential channel 4 (Mus musculus) (UniProt Q9QUQ5); experiment: block of DAMGO-driven TRPC4 calcium entry – cell-based, HEK293 TRPC4/mu-opioid, Fluo-4 calcium, dose response (AID 434942;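 active means primary screen inhibitor hit that blocks the TRPC4 channel at some tested dose, yielding a dose curve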); conditions: HEK293 TRPC4/mu-opioid cells, DAMGO-evoked Fluo-4 calcium ratio; series mostly up to 20 µM
[10] = target: Short transient receptor potential channel 6 (Mus musculus) (UniProt Q61143); experiment: TRPC6 blockade by TRPC4 inhibitor hits – cell-based, HEK293, membrane potential dye, duplicate, selectivity assay for TRPC4 inhibitor project, confirmation (AID 434948;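 active means active in primary screen and both duplicates, each dropping signal beyond three positive-control SD with fluorescence still positive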); conditions: HEK293 TRPC6, membrane potential dye fluorescence, at 10 µM, stimulated with maximal-effect acetylcholine; stronger effect = higher value
Short transient receptor potential channel 6 (Mus musculus), sequence (Q61143 whole entry, looked up): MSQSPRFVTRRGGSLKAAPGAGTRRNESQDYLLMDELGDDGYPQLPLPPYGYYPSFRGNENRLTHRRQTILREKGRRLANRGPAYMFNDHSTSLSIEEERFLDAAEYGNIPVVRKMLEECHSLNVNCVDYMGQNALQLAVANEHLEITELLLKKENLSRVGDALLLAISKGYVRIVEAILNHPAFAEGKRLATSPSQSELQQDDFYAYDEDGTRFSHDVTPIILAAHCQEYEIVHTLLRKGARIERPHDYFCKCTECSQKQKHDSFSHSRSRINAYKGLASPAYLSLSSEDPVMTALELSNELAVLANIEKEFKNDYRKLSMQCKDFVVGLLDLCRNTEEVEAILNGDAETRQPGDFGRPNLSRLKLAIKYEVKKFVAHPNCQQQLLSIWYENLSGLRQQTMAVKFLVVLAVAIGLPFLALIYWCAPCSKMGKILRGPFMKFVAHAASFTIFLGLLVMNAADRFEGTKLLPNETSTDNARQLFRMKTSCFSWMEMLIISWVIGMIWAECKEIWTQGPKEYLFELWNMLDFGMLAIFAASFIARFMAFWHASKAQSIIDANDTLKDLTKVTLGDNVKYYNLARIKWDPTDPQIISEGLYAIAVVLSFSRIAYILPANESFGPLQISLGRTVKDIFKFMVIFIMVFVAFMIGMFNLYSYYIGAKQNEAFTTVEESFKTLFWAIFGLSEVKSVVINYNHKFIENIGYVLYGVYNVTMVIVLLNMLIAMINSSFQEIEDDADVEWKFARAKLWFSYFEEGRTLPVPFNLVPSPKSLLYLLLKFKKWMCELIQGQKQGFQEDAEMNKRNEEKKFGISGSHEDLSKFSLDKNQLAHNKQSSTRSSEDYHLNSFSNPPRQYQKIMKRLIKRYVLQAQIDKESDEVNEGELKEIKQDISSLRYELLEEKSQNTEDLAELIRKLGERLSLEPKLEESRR

[11] = target: Short transient receptor potential channel 6 (Mus musculus) (UniProt Q61143); experiment: TRPC6 opening by TRPC4 activator hits – cell-based, HEK293, membrane potential dye, duplicate, selectivity assay for TRPC4 activator project, confirmation (AID 434950;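 active means membrane potential signal rise above negative control mean plus 3 SD in both duplicates, also active in the earlier TRPC4 screen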); conditions: HEK293 TRPC6, membrane potential fluorescence, at 10 µM; activation: stronger effect = higher value; outcome: activation
[12] = target: Short transient receptor potential channel 6 (Mus musculus) (UniProt Q61143); experiment: positive modulators of mouse TRPC6 channel – HEK293 cells, membrane potential dye, duplicate, selectivity assay for TRPC4 potentiator project, confirmation (AID 434952;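 active means compound raising the membrane signal above positive-control mean plus 3 SD in both repeats, and a primary screen hit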); conditions: HEK293 TRPC6, membrane potential dye fluorescence, at 10 µM, maximal acetylcholine added after compound; stronger effect = higher value
[13] = target: Short transient receptor potential channel 4 (Mus musculus) (UniProt Q9QUQ5); experiment: calcium flux activators in TRPC4/5HT1a cells, counter-screen for TRPC4 activator project, cell-based, second counter screen, HEK293 TRPC4/5HT1a, Fluo-4 (AID 434977;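 active means calcium signal rise above buffer-control mean plus 5 SD in both duplicates, and also a hit in the primary screen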); conditions: Fluo-4 calcium flux, at 10 µM; stronger effect = higher value
[14] = serotonin-gated TRPC4 signal block – cell-based, second counter screen, HEK293 TRPC4/5HT1a, Fluo-4, counter-screen for TRPC4 inhibitor project, confirmation (AID 434978;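 active means primary screen active whose calcium signal fell more than 3 SD beyond the full-serotonin control mean in both duplicate plates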;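 further: serotonin given first at submaximal then at maximal dose after compound preincubation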); conditions: Fluo-4 calcium flux, at 10 µM, serotonin added to trigger calcium flux; stronger effect = higher value
[15] = test system: TRPC4 (mouse), co-expressed with 5HT1a in HEK293; experiment: enhancement of serotonin-evoked TRPC4 response – cell-based, second counter screen, HEK293 TRPC4/5HT1a, Fluo-4, counter-screen for TRPC4 potentiator project, confirmation (AID 434979;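 active means signal rise over 3 SD above mean of control wells given weak agonist, in both repeats and first screen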); conditions: Fluo-4 calcium flux, at 10 µM, serotonin added at its EC20 dose; stronger effect = higher value
[16] = nonspecific calcium rise without TRPC4 – cell-based, HEK293 mu-opioid receptor line, counter-screen for TRPC4 activator project, confirmation (AID 449723;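 active means hit in primary screen, with calcium signal over 5 SD above buffer well mean in both duplicates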;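 further: counter screen cells carry the mu-opioid receptor alone and lack TRPC4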); conditions: HEK293 mu-opioid cells, Fluo-4 calcium fluorescence, at 10 µM; stronger effect = higher value
[17] = nonspecific potentiation of DAMGO calcium response – cell-based, HEK293 mu-opioid receptor line, counter-screen for TRPC4 allosteric potentiator project, confirmation (AID 449724;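 active means calcium signal rise more than 3 SD above the low-dose agonist control mean, in both duplicate plates and the primary screen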); conditions: HEK293 mu-opioid receptor cells, Fluo-4 calcium flux, at 10 µM, compound added before EC20 DAMGO stimulus; stronger effect = higher value

SMILES | outcome [1] | outcome [2] | potentiation [3] | potentiation [4] | outcome [5] | outcome [6] | outcome [7] | outcome [8] | outcome [9] | outcome [10] | outcome [11] | outcome [12] | outcome [13] | outcome [14] | potentiation [15] | outcome [16] | outcome [17] | outcome [3] | outcome [4]
O=C(Cc1cccs1)Nc1nc(-c2ccc(F)cc2F)cs1 | inactive | inactive | 24% (active) | 65% (active) | inactive | inactive | inactive | inactive | inactive | inactive | inactive | inactive | inactive | inactive | 91.9% (active) | inactive | inactive |  | 
OCCN(CCO)c1ncnc2c1sc1nc(N3CCOCC3)c3c(c12)CCCC3 | inactive | inactive |  | 10% (active) | inactive | inactive | inactive | inactive | inactive | inactive | inactive | inactive | inactive | inactive | 27.8% (active) | inactive | inactive | inactive | 
CN(C)CCOc1ccc2ccccc2c1 | inactive | inactive | 8% (active) | 14% (active) | inactive | inactive | inactive | inactive | inactive | inactive | inactive | inactive | inactive | inactive | 19.8% (active) | inactive | inactive |  | 
CCN1CCN(c2nc(C)c3c(n2)CC(C)CC3=O)CC1 (configuration not stated) | inactive | inactive |  |  | inactive | inactive | inactive | inactive | inactive | inactive | inactive | inactive | inactive | inactive | 8.12% (active) | inactive | inactive | inactive | inactive
Cc1ccc(C)c(OCCCCN2CCNCC2)c1C | inactive | inactive |  | 9% (active) | inactive | inactive | inactive | inactive | inactive | inactive | inactive | inactive | inactive | inactive | 29.4% (active) | inactive | inactive | inactive | 
CCN1CCN(c2ccc(S(=O)(=O)N3CCCCC3)cc2NC(=O)COc2cc(C)ccc2Cl)CC1 | inactive | inactive |  | 16% (active) | inactive | inactive | inactive | inactive | inactive | inactive | inactive | inactive | inactive | inactive | 17.8% (active) | inactive | inactive | inactive | 
